Pf growth 96h: P. falciparum growth inhibition at 96 hour, primary screen for plastid delayed-death inhibitors; P. falciparum luciferase reporter growth, 96 h; Potency, µM (titrated, usually from 28.7 µM), for the others: at the top dose activity change, negative = inhibition, actives largely listed as inhibitors; 320,000 tested, 6.9% active; AID 504834; further: potency means the concentration at half of the fitted maximal effect; on the % scale 0 is the no-effect control and ±100 the full control effect
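Plates of compound plus infected erythrocytes (2% hematocrit, 0.05% parasitemia final) incubate 96 hours, 37 C, 5% CO2. Detection reagent added; reduced luminescence from the parasites' luciferase reporter flags inhibition.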
AMA1-RON2 inh: AMA1-RON2 (P. falciparum) interaction inhibition | Potency, µM (highest dose often 58.2 µM), for the others: at the highest dose activity change, negative = inhibition, usual class: inhibitors | AID 720542 | 360,000 tested, 0.2% active | AlphaScreen AMA1-biotinylated RON2 peptide binding;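 further: potency means the concentration at half of the fitted maximal effect; 0% = vehicle wells and -100% = peptide control; nearly all actives have a fitted effect of over 45% in size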
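AMA1 (3D7) with his tag at 25 nM final met compounds first, then biotinylated RON2 peptide at 25 nM; detection used donor plus acceptor beads, 10 µg/mL apiece, read by AlphaScreen after 30 min at room temperature.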
Pf growth 48h: inhibits P. falciparum growth in the first generation, 48 h. Potency, µM (highest dose often 28.7 µM), without a hit: at the top dose activity change, negative = inhibition, usual class: inhibitors. P. falciparum luciferase growth in erythrocytes, 48 h. 310,000 tested, 5.9% active; further: potency means the concentration at half of the fitted maximal effect; on the % scale 0 is the no-effect control and ±100 the full control effect
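Erythrocytes infected with P. falciparum carrying an integrated firefly luciferase reporter (2% hematocrit, 0.1% parasitemia final) were exposed to compounds in RPMI 1640 with 0.5% Albumax at 37 C, 5% CO2. Growth inhibition was scored as reduced luminescence.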
Shiga inhibitor: Shiga toxin inhibition. Vero cells, Shiga toxin protein synthesis inhibition reporter. inhibition, % at 38.7 µM. 290,000 tested, 9.2% active; in the data active means inhibition mostly above about 28%, no sharp cut-off; inactive means mostly below about 43%; further: 0% is about no effect
HCV inh: blocks hepatitis C virus; Huh7.5.1 HCVcc-Cre infection, luciferase reporter, 44 h; Potency, µM (highest dose often 41.8 µM), for the others: top-dose activity change, negative = inhibition, usual class: inhibitors; 340,000 tested, 3.4% active; further: potency means the concentration at half of the fitted maximal effect; on the % scale 0 is the no-effect control and ±100 the full control effect
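Reporter virus HCVcc-Cre (~0.5 moi) infects cells exposed to compound; seeding density 1,000 cells/well with 4 h settling beforehand. Luminescence, 15 sec read, taken 44 h post-infection following a 15 min RT substrate incubation.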
Cycloheximide cs: counter-screen hit for Shiga toxin inhibitors, cycloheximide | 300,000 tested, 12% active | max response, % | cell reporter, cycloheximide protein synthesis inhibition counterscreen; in the data active means max response mostly above about 13%, no sharp cut-off; inactive means mostly below about 14%; further: read at 38.3 µM for the half of the compounds with a filed dose; 0% is about no effect
Active calls of the source: *; ? = inconclusive; · = not tested or not shown; [ ] = dose if it differs, or a comment. In the library only some 21% were active in any assay of this set; here they are far more common. Unless noted, the call rests on the fitted dose curve; in most records, active means well fitted curve in the direction sought with a large enough effect; inconclusive means small, poorly fitted or top-dose-only effect, or another doubt; inactive means no such curve, though single readings can be large; an effect the other way counts as inactive or inconclusive.

SMILES	Pf growth 96h	AMA1-RON2 inh	Pf growth 48h	Shiga inhibitor	HCV inh	Cycloheximide cs
CCc1nn(CC(=O)NCCCN2CCOCC2)c(=O)c2cc3c(OC)cccc3n12	·	-4%	·	·	5%	·
O=C(c1ccco1)N1CCN(c2c([N+](=O)[O-])nn(-c3cccc(Cl)c3)[n+]2[O-])CC1	?	-7%	20%	22	-7%	14*
COc1ccc(OC)c(-c2csc(NC(=O)CSc3nnnn3C)n2)c1	13%	-9%	-19%	·	4%	·
CCOc1c2ccc(C(=O)NCCCCc3ccccc3)cc2nn1CC	-5%	5%	-6%	12	3.5µM*	4
CCOc1cc(NC(=O)C(C)C)c(OCC)cc1NC(=O)Nc1ccccc1	12µM*	3%	-19%	·	-10%	-1
COc1ccccc1NCC(=O)c1ccc(Cl)cc1	33%	?	-1%	13	23%	6
C=CCN(C(=O)CCC(=O)Nc1cc(C)on1)C(C(=O)NC(C)(C)C)c1ccc(OC)cc1 (stereo not drawn)	1%	10%	-10%	-15	3%	-1
O=C(Nc1ccc2c(c1)OCO2)C1CCCCC1	?	5%	31%	38*	1%	33*
CC1=NN(c2cccc(F)c2)C(=O)/C1=C/c1ccc(N(C)C)cc1	?	-4%	-11%	-11	26%	2
CC(C)c1nc2oc3c(N4CCNCC4)ncnc3c2c2c1CCC2	·	-7%	·	·	?	·
Cc1ccc(NC(=O)Cn2c(O)c(N=NC(=O)c3cc4ccccc4cc3O)c3ccccc32)cc1	-29%	-20%	26%	-4	?	9
O=C(c1cc(-c2ccc(F)cc2)on1)N1CCOCC1	-12%	14%	166%	45	8%	27*
COc1cc(NC(=O)c2ccc(Cl)cc2)c(OC)cc1Cl	-28%	3%	·	-4	-15%	-2
O=C(NCC1CCN(Cc2ccccc2F)CC1)Nc1cccc(Br)c1	-1%	-10%	?	17	-4%	1
CC(C)c1cc(C(=O)N/N=C/c2cccnc2)cs1	20%	28%	21%	41*	38%	21*
Cc1cc(C)cc(OCC(=O)O/N=C(\N)c2ccccn2)c1	?	17%	25%	68	-10%	31
Cn1cccc1C(=O)C(=O)Nc1ccccc1C(F)(F)F	0%	-18%	219%	65*	-4%	40*
CCOC(=O)Cn1cc(C(=O)c2ccco2)c2ccccc21	-29%	-3%	15%	3	-11%	2
COc1ccccc1NC(=O)Cn1c(C)nc2c(sc(=S)n2Cc2ccco2)c1=O	?	-8%	-8%	-6	13µM*	-3
COc1ccc(CCN2CCCC(CN(C)Cc3cc(Cl)c(O)c(OC)c3)C2)cc1 (stereo not drawn)	106%	1%	2.3µM*	-7	?	-2
O=S1(=O)N[C@@H](Cc2ccccc2)COc2cccc(N3CCSCC3)c21	·	-15%	·	·	·	·
Nc1ccc(C(=O)N/N=C\c2ccc(OC(=O)c3ccccc3Cl)cc2)cc1	15%	14%	34%	21	-8%	38*
CCOC(=O)c1cnn(-c2ccccc2)c1-n1cccc1C(=O)C(=O)Nc1ccccc1C(F)(F)F	15µM*	-14%	13µM*	-15	?	0
CCN(CCCNc1cc2c(c(N)c1S(=O)(=O)O)C(=O)c1ccccc1C2=O)c1ccccc1	·	14µM*	·	·	·	·
CC1=Nc2cc(C(=O)O)ccc2Sc2ccc(Br)cc21	-20%	-5%	-11%	-15	4%[8.37 µM]	-6
SMILES	Pf growth 96h	AMA1-RON2 inh	Pf growth 48h	Shiga inhibitor	HCV inh	Cycloheximide cs
COc1ccc(-c2cn(CCC(=O)NCc3ccc(C)cc3)c(-c3ccncc3)n2)cc1	?	-17%	-15%	-4	16%	1
CC(C)C(=O)N1CCN(c2ccccc2NC(=O)c2ccc([N+](=O)[O-])o2)CC1	18%	-4%	0%	50*	?	27*
COc1c(O)ccc(/C=N\NC(=O)c2ccc3c(c2)OCO3)c1[N+](=O)[O-]	?	-1%	109%	11	-5%	14
CC(=O)c1sc2nsc(SCCN3CCCCC3)c2c1N	?	8%	?	43	?	29*
Cc1ccc(Cl)cc1Nc1nc(-c2sc(NC(=O)C(C)(C)C)nc2C)cs1	5.2µM*	69%	8.3µM*	6	2%	14
CN=Cc1cc(-c2ccccc2)sc1O	?	5%	75%	40*	?	40*
CCC(C)NC(=O)CCC(=O)Nc1ccc2nc(N3CC(C)CC(C)C3)cc(C)c2c1 (stereo not drawn)	5.9µM*	-2%	9.3µM*	21	?	13
CCCCCCSc1ccc([C@H]2N[C@@](CC(C)C)(C(=O)OC)[C@H]3C(=O)N(C)C(=O)[C@@H]23)cc1	?	-5%	?	·	-8%	·
Cc1nc2cc(N=NC3=C(O)CCCC3=O)ccc2s1	43%	-16%	15%	89*	0%	61*
C=CCn1c(=O)c2c(nc(-n3nc(C)cc3C)n2C)n(C)c1=O	-1%	-15%	10µM*	-9	8%	-3
COc1ccc(CCNC(=O)CCCn2c(=S)[nH]c3ccsc3c2=O)cc1OC	·	146%	·	·	·	·
O=C(O)CC1S/C(=N/N=C/C=C/c2ccccc2)NC1=O (stereo not drawn)	16%	32%	-5%	-5	12%	-2
CC1CCCN(S(=O)(=O)c2cccc(C(=O)NCCCN3CCCC3=O)c2)C1 (stereo not drawn)	·	0%	·	·	·	·
NS(=O)(=O)c1ccc(N2N=C(c3ccccc3)CC2c2ccc(Br)cc2)cc1 (stereo not drawn)	·	44%	·	·	·	·
CCN(CCn1cccn1)C(=O)c1cc(COc2ccc(F)c(F)c2)on1	3%	-4%	31%	50*	-3%	30*
COc1ccc(C(C)(O)c2nc(-c3ccc(S(C)(=O)=O)cc3)cs2)cc1 (stereo not drawn)	·	-8%	·	·	·	·
Cc1ccc(OCC(=O)O/N=C(\N)c2ccccn2)cc1C	85%	40%	221%	95*	6%	51*
O=C(Oc1ccccc1C(=O)Nc1ccccc1)c1ccccc1Br	-51%	-7%[11.6 µM]	4%	33*	-25%	32*
COc1cc2c(cc1OC)C(c1cccc([N+](=O)[O-])c1)N(C(=O)c1ccc(F)cc1)CC2 (stereo not drawn)	122%	-11%	?	-3	?	5
COc1ccc(NC(=O)c2cccn(CC=C(C)C)c2=O)cc1	40%	55%	169%	58*	?	40*
COc1ccc(C(=O)N2CCN(S(=O)(=O)c3ccc(Br)cc3)CC2)cc1	?	5%	?	·	4%	·
COc1ccc(OC)c2c1sc(=NC(=O)C(C)C)n2C	-62%	-2%	·	-2	7%	-9
O=C(N/N=C/c1ccccn1)c1ccc(Br)cc1	?	71%	?	122*	-15%	67*
O=C(CSc1nnc(COc2ccc(Cl)cc2)o1)NC1CC2CCC1C2 (stereo not drawn)	-26%	0%	15%	21	1%	8

Source: PubChem
